High-throughput results from PubChem BioAssay.
In the library only some 0.9% were active in any assay of this set; here they are far more common.
CDC25B-CDK2 inh: human CDC25B-CDK2/CyclinA binding inhibition. P30305+P24941. HTRF CDC25B-CDK2/CyclinA binding, anti-His/anti-Flag; active compounds read high. z-score (test concentration not listed). 94,000 tested, 0.72% active. AID 1259370; in the data active = z-score above about 3.2
TAR Tat displ: HIV-1 TAR-Tat binding disruption; HIV-1 TAR RNA, Tat peptide displacement FRET; active compounds read high; z-score (test concentration not listed); 100,000 tested, 0.6% active; AID 1259389; active = z-score of 3 or more in at least 2 runs
Numbers without * were called inactive; . = not tested or not shown; ! = a repeat was not active.

SMILES | CDC25B-CDK2 inh | TAR Tat displ
CC(=O)NC1=NN(C(C)=O)C(c2ccc(C)o2)S1 (stereo not given) | -2.3 | 16*
Cc1cc2c(NC(=O)c3ccccc3C(=O)O)cccc2nn1 | 21* | .
COc1ccc(-c2nc(-c3cccs3)c(-c3cccs3)[nH]2)cc1O | 18* | 1.2
COc1cc(CNc2ccc3[nH]c(=O)[nH]c3c2)cc(Br)c1OC | 8.7* | -0.05
CCc1ccc2nc(Nc3ncc4c(n3)CC(c3ccco3)CC4=O)nc(C)c2c1 (stereo not given) | 14 | 32*
CCOC(=O)C1CCCN(c2cc(NCC(C)C)c3c4c(onc24)-c2ccccc2C3=O)C1 (stereo not given) | -1.2 | 0.8
C=C(C)Cn1c(C2CC(=O)N(c3ccc(F)cc3)C2)nc2ccccc21 (stereo not given) | -3 | 0.67
Cc1cc(NC(=O)C2=CC(c3cccs3)=NS(=O)(=O)N2C)n(-c2ccccc2)n1 | -2.2 | 2.1
O=C1c2ccccc2-c2onc3c(N4CCN(C5CCCCC5)CC4)cc(NCCO)c1c23 | -2.3 | 0.42
O=C1CC(=O)Nc2cc(S(=O)(=O)Nc3ccc(F)cc3)ccc2N1 | -0.68 | 0.64
CC(=O)Nc1c2n(c3ccc(F)cc13)CC(C)(C(=O)NC1CCCCC1)N(CCC(C)C)C2=O (stereo not given) | . | 1.5
Cc1cc2c(cc3c(SCC(=O)Nc4ccccc4F)nncn32)o1 | . | 0.66
O=C(O)c1cc(N2C(=O)C3CCCCC3C2=O)ccc1Cl (stereo not given) | . | 1
COc1cc2c(NC3CCN(C)CC3)cc(N3CCCCN(C)CC3)cc2cc1OCCOCCN(C)C | . | 8.3*
CNC(=O)CN1c2ccccc2NC2=C(C(=O)CC(C)(C)C2)C1c1cccs1 (stereo not given) | . | 0.66
O=C(CC1(O)C(=O)Nc2ccccc21)c1ccccc1F (stereo not given) | . | 2.2
O=C(Nc1ccc2c(c1)OCCO2)NC(c1ccc(Cl)cc1)c1nnc(-c2ccccc2)o1 (stereo not given) | . | 1.1
Cc1c(N)ccc2[nH]c(-c3ccc(N)cc3)nc12 | -3.1 | 2.4
COc1ccc2c(c1)oc(=O)c1ccccc12 | -1.7 | 0.03
CCN(CC)CCNc1cc(N2CCOCC2)c2noc3c2c1C(=O)c1ccccc1-3 | -4.9 | 6.5*
O=C1CSC(c2cccc(NS(=O)(=O)c3ccc(Cl)cc3)c2)N1 (stereo not given) | . | -0.4
Cc1c(C)n(-c2ccccc2)c2ncn3nc(-c4ccc(F)cc4)nc3c12 | -1.3 | 0.21
O=S1(=O)CCC(S(=O)(=O)NCCCN2CCOCC2)C1 (stereo not given) | 1.5 | 1.3
Cc1cc(OCc2nc(-c3ccccc3)no2)ccc1Br | -1.6 | .
Cc1nn(-c2ccc(Br)cc2)cc1-c1noc(C(=O)NCc2ccco2)n1 | . | 1.6
SMILES | CDC25B-CDK2 inh | TAR Tat displ
CCOC(=O)c1noc2ncnc(N3CCCC(C)C3)c12 (stereo not given) | . | -0.23
c1csc(C2=Nc3ccccc3NC(c3cccs3)=N2)c1 | -2.2 | 0.49
CCOc1cc(C2CC(=O)N3CN(c4ccc(C)cc4)CSC3=C2C#N)ccc1O (stereo not given) | 3.2* | 3
CCN(CC)C(=O)c1oc2ccccc2c1NC(=O)c1ccc2c(c1)OCO2 | . | 7*
O=[N+]([O-])c1ccc(/C=C/C2Oc3ccccc3C3CC(c4cccs4)=NN23)o1 (stereo not given) | 1.5 | 13*
Cc1ccc(-c2c(Nc3c(C)cccc3C)c(=O)c2=O)cc1C | . | 2.5
Oc1ccccc1Nc1nc(NCc2ccco2)c2ccccc2n1 | -1.2 | 8.7
Cc1cccc(OCc2ccc(-c3nc(C#N)c(NCC4CCCO4)o3)o2)c1 (stereo not given) | -0.8 | 0.24
Cc1cc2nc(CSc3ccc(N)cc3)c(=O)[nH]c2cc1C | . | 19*
Cc1sc2ncnc(Nc3ccc4c(c3)OCO4)c2c1C | . | 0.84
O=C(Cn1cnc2c(nc3n2CCCCC3)c1=O)N1CCN(c2cccc(Cl)c2)CC1 | . | 1.3
Cc1ccc(SCC(=O)OCc2cc(=O)n3nc(-c4cccs4)sc3n2)cc1 | . | 0.74
CCc1nn(CCCC(=O)N2CC(C)CC(C)C2)c(=O)c2cc3oc(C)cc3n12 (stereo not given) | -0.83 | 0.72
Cc1cc2nc(NC3=NCN(CCN4CCOCC4)CN3)nc(C)c2cc1C | 11* | .
CC(C)N1CCn2c(nc3cc(NC(=O)c4ccco4)ccc32)C1 | 10* | 19*
O=C(O)c1ccccc1Nc1cccc2c1C(=O)c1cccc(Nc3ccccc3C(=O)O)c1C2=O | . | 19*
CCS(=O)(=O)c1nc(S(=O)(=O)c2ccc(C)cc2)c(NCc2ccccc2)s1 | -1 | -0.26
O=C(Nc1ccc2c(c1)OCCO2)C1CCN(S(=O)(=O)c2ccc(Br)cc2)CC1 | 4.6* | 1.6
COc1ccc(-c2nnc3c4cc5c(cc4n(Cc4ccccc4F)cc2-3)OCCO5)cc1OC | 7.3* | 1.1
CSc1ccc(C2C(C#N)=C(N)OC3=C2CCc2ccccc23)cc1 (stereo not given) | 7.5* | .
Cc1nc(N)sc1-c1csc(Nc2cccc(Cl)c2C)n1 | 9.4* | -3.7
COc1ccc(S(=O)(=O)c2cnc3cc(OC)c(OC)cc3c2N2CCCCC2)cc1 | -2 | 1.6
O=C(c1noc2ncnc(N3CCOCC3)c12)N1CCN(c2ccccc2F)CC1 | . | -2.2
CCOC(=O)c1nc(NCCC(C)C)c2c(C)noc2n1 | . | -0.47
O=C(Nc1cccc(OC2=NS(=O)(=O)c3ccccc32)c1)C1CC1 | -2.2 | -1.2
SMILES | CDC25B-CDK2 inh | TAR Tat displ
CN(C)c1nc2c(c(=O)[nH]c(=O)n2C)n1Cc1ccc(Cl)cc1 | 0.08 | .
CCc1cccc(NS(=O)(=O)c2cc(-c3onc(C)c3C)ccc2C)c1 | . | 1.7
O=C(O)c1cc(=O)c(O)c2c(O)c(O)ccc2c1 | . | 25*
Cc1nn(S(=O)(=O)c2ccc(Br)cc2)c(C)c1S(=O)(=O)N(C)c1ccccc1 | . | 0.86
O=c1[nH]c2ccc(NCc3ccc(-c4ccc(F)cc4)o3)cc2[nH]1 | 5.3* | -1.9
O=C(Nc1ccc2oc(-c3ccc(F)cc3)nc2c1)c1ccc([N+](=O)[O-])o1 | 0.59 | 2.4
COc1ccc(/C=C/C(=O)O)cc1OC | . | 0.69
CCCN[C@H]1CCc2nc(N)sc2C1 | -0.45 | 11*!
COc1cc(NC(=O)C(C)CS(=O)(=O)c2ccc3c(c2)NC(=O)C(C)S3)cc(OC)c1 (stereo not given) | . | 15*
O=C(O)c1cc(N(Cc2ccccc2O)Cc2cc(O)ccc2O)ccc1O | . | 34*
COc1cn(CC(=O)Nc2ccc(Br)cc2)c(CSc2nc(C)cc(C)n2)cc1=O | . | 2
O=C(COC(=O)c1cccc2ccccc12)c1ccc(-c2ccccc2)cc1 | -4.1 | .
CCOC(=O)N1CCN(c2ccc([N+](=O)[O-])s2)CC1 | . | 5.2*
CCOC(=O)c1c(N)sc(C)c1C | -0.25 | 0.93
CCCN1CCN(c2cc(NCCOC)c3c4c(onc24)-c2ccccc2C3=O)CC1 | -2.1 | -0.12
CC(C)N(C(=O)Cn1cc(SCC(=O)Nc2ccc3c(c2)OCCO3)c2ccccc21)C(C)C | . | 0.05
N#CC1=C2SCN(Cc3ccccc3)CN2C(=O)CC1c1cccc2ccccc12 (stereo not given) | 0 | -0.85
CCn1c2ccccc2c2cc(CN3CCN(Cc4cccc(OC)c4)CC3)ccc21 | 6.7* | .
CCN1CCCC1CNC(=O)Cn1c(-c2cccs2)cc2cc(Cl)ccc21 (stereo not given) | . | 0.28
O=C(NC1CC1)c1ccc2c(c1)NC(=O)C(CS(=O)(=O)Cc1ccc(F)cc1)N2 (stereo not given) | . | -7.8
CN(C)CCCNc1cc(N2CCCCC2)c2noc3c2c1C(=O)c1ccccc1-3 | 0.05 | 1.7
